What was measured:
Assay in all cases: PBM binding z-score (relative to random genomic background probes); higher = stronger binding; sequences stand for … in GC…GCGATTGACAGCGTAGAATGAAGG
[1] = system: RARb homodimer (NR concentration 270 nM)
Outline: (§1)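 Regression normalization was applied to scanned fluorescence from custom Agilent 4×180K protein-binding microarrays. Before scanning, arrays were incubated 1 h with ligand-free nuclear receptor dimers, and binding was detected with antibodies against each partner (one per run). Binding z-scores use the random background probes as reference.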

[2] = system: RARg:RXRa (NR concentration 270 nM, RXRa partner concentration 90 nM)
Outline: as §1

[3] = system: RARg homodimer (NR concentration 270 nM)
Outline: as §1

[4] = system: RXRa DBDmut IVT, anti-RXR (DBD mutation: RXRa K156A/R161A, NR concentration 90 nM)
Outline: as §1

[5] = system: RXRa homodimer (NR concentration 180 nM)
Outline: as §1

[6] = system: THRa:RXRa (NR concentration 90 nM, RXRa partner concentration 90 nM)
Outline: as §1

[7] = system: THRa homodimer (NR concentration 90 nM)
Outline: as §1

[8] = system: VDR homodimer (NR concentration 270 nM)
Outline: as §1

| Sequence | PBM binding z-score [1] | PBM binding z-score [2] | PBM binding z-score [3] | PBM binding z-score [4] | PBM binding z-score [5] | PBM binding z-score [6] | PBM binding z-score [7] | PBM binding z-score [8] |
| --- | --- | --- | --- | --- | --- | --- | --- | --- |
| TCTTGTAGCTCAGCAGGTTAAGAAAGCTGGCCAA | -0.305 | -0.557 | -0.799 | -0.298 | -0.011 | -0.123 | -0.926 | -0.952 |
| AATACAGAGTCACTAGGCCAGAGTAGGTACGAAT | 0.0526 | 0.21 | 0.516 | -0.494 | 0.28 | -0.12 | -0.685 | -0.0774 |
| CCTTACGGGTCACTGCCAGGTTATAGCATTTGGA | 3.13 | 5.43 | 4.16 | 1.46 | 4.62 | 3.4 | 0.811 | 1.47 |
| ATACCAAGGTGATCGAGAGGTCGTTGATACTAAC | 1.77 | 2.91 | 1.06 | 0.829 | 1.71 | 2.59 | 0.902 | 1.98 |
| GGAACGAGGGCAAGATGATAGCAGAGTTTGATGG | 1.21 | 1.2 | 1.78 | 1.52 | 0.962 | 0.971 | -0.0312 | 1.08 |
| ATACCAAGGTGATCGTGAGGTCGTTCATACTAAC | 1.73 | 2.21 | 0.992 | 0.992 | 1.58 | 3.38 | 2.71 | 3.68 |
| CGAACTAGGTCAGTGACAGGACAGTGAATAGTAA | 2.76 | 3.47 | 3.9 | 0.653 | 1.34 | 1.98 | 0.499 | 0.295 |
| CAAACTCGGTCACAGAGGTCAAAGTCCGTGCGTA | 5.29 | 6.57 | 6.96 | 2.49 | 6.63 | 4.04 | 1.73 | 5.74 |
| GCTTACGGGTCAAAGGTTATAGCTTGAATAGAAT | 3.13 | 6.69 | 4.63 | 2.37 | 8.87 | 3.57 | -0.0839 | 1.45 |
| CGAACTAGGTCAGCCAGGACAGTGAATACATTGA | 2.65 | 3.04 | 4.54 | 1.2 | 1.54 | 3.12 | 1.45 | 0.353 |
| CCTACTGGGCCACGAAACGTCATTGATTCAGTGA | -0.373 | -0.321 | 0.105 | -0.404 | -0.385 | -0.288 | -0.682 | -1.01 |
| GCTTGTAGATCAAGGTTAAGCAAGACTAAGCTAA | 0.306 | 0.623 | 0.359 | -0.0459 | 0.912 | 1.67 | -0.236 | -0.472 |
| ATCTCGAGGTAAAGTTCAGTGAAAGATCGATAGA | 2.23 | 2.68 | 2.72 | 0.929 | 1.7 | 1.71 | -0.0248 | 1.71 |
| AATAGCAGGCCAAGTTTGGGTCACTCAAACAAAG | 2.31 | 2.53 | 1.67 | -0.564 | 0.964 | 2.63 | 0.748 | 0.388 |
| TCTGCTAGGTAAGTTGGTCAGCTAACGAGCTGCC | -0.545 | -0.54 | -0.71 | 0.107 | -0.613 | -0.549 | -0.918 | -0.989 |
| TCTTGTGGATCAATAGAGGTTAAGAAAGTGCGCT | 1.26 | 0.875 | 0.534 | 0.749 | 1.22 | 2.23 | -0.3 | 0.314 |
| GGAACGAGGCCATTCGAGTTGATAGCATGGCGAT | -0.135 | 0.361 | 0.706 | 2.13 | -0.125 | 2.23 | -0.443 | 1.7 |
| CCAGACAGGTGAGAAGGTAACTAAGCCTCGATTA | 0.66 | 0.524 | 0.586 | -0.275 | 0.277 | 0.221 | -0.101 | -0.0907 |
| ACTAGCAGGCCAATTTTGGGTCACTCAAACAAAG | 2.11 | 1.59 | 1.25 | -0.264 | 0.898 | 2.34 | 1.24 | -0.032 |

| Sequence | PBM binding z-score [1] | PBM binding z-score [2] | PBM binding z-score [3] | PBM binding z-score [4] | PBM binding z-score [5] | PBM binding z-score [6] | PBM binding z-score [7] | PBM binding z-score [8] |
| --- | --- | --- | --- | --- | --- | --- | --- | --- |
| GCAGACAGGTGAAACGCAGGTAACGCAGGGTGGC | 0.284 | 1.13 | 0.47 | -0.945 | 0.641 | 1.51 | -0.416 | -0.757 |
| CCTTACGGGCCACTCCAGGTTATAGCATCGGAGT | 0.457 | 0.099 | 0.515 | -0.62 | -0.0369 | 2.62 | 0.204 | 0.0382 |
| TCGAGTAGGTCAGGGGCATTCAGAATGGCGTCGA | 2.9 | 3.14 | 3.99 | 0.647 | 2.5 | 1.6 | 0.0377 | 0.669 |
| CGAACTAGGTCATCCAGGACAGTGAATACATTGA | 3.06 | 4.04 | 4.85 | 2.52 | 2.79 | 3.59 | 1.84 | 1.96 |
| ACTATTAGTTGAGACTAGGGCAACCGATAGGTTG | 0.465 | 0.376 | 0.586 | -0.0472 | 0.0824 | 1.25 | -0.533 | -0.353 |
| ATCTCTAGGTAACAAGTTCAGTGCAAGAGAGGAC | 1.96 | 1.28 | 1.46 | 0.886 | 0.703 | 2.19 | 1.03 | 3.19 |
| CCTTACGGGTCACTCCAGGTTATAGCCTCGGAGT | 3.1 | 4.3 | 4.02 | 1.01 | 4.02 | 5.14 | 0.467 | 1.13 |
| CCGAGTTGGTCAGGAGGTCACACACCGGATATGA | 4.31 | 5.33 | 4.41 | 1.8 | 4.96 | 3.47 | 2.02 | 3.09 |
| CCTAGTAGGTCAAGGTCACACACGCTATAGGTAC | 5.28 | 6.17 | 7.17 | 2.82 | 6.23 | 4.3 | 4.17 | 3.86 |
| GCTTGTTGGTCAGTAAAAGGTCACACACCGGTCG | 5.37 | 5.53 | 4.67 | 0.545 | 5.16 | 3.5 | 2.15 | 1.68 |
| TAGCCTAGGTCATTGGGCCAGAATAGTACGCATC | 2.6 | 4.03 | 4.07 | 1.58 | 2.8 | 2.66 | 0.586 | 1.12 |
| TTACCAAGGTGAGCTGACGTCGTTGATCCAACTC | -0.0202 | 0.00493 | 0.0726 | -0.698 | 0.32 | 0.839 | -0.28 | -1.04 |
| GATACAGGGTCCGCTAGAGGCCAGAGTATGGAAA | 0.0694 | 0.628 | 0.211 | -0.114 | -0.246 | 0.0317 | -1.09 | -0.148 |
| AGAACGAGGGCGCGCTGAGTTGATAGCAGAGTAG | -0.416 | 0.211 | 0.0624 | 0.991 | 0.444 | 0.45 | -0.623 | 0.824 |
| GCGACTGGGGCAAAGCAGGTAACCATAAGGTTGG | 0.207 | 0.0978 | 0.448 | -0.914 | 0.117 | 2.89 | -0.129 | -0.329 |
| CCGAGAAGGTTATGGGGCATTCAGGCAACGGTGA | 1.61 | 1.84 | 1.38 | 0.364 | 2.23 | 1.3 | 0.0713 | 0.22 |
| ATCTCTAGGTAACAAGTCCAGTGAAAGAGAGGAC | 0.709 | 0.499 | 0.722 | 0.0341 | 0.552 | 0.997 | 0.64 | 0.635 |
| AGTCACAGTTCATCTAGGTAACGTAAGATATGCT | 1.67 | 2.47 | 2.66 | 3.33 | 2.05 | 2.13 | 0.362 | 3.1 |
| ACTCGGAGGACAAAGGTCAGAGTTACGCCAGTGA | 4.32 | 5.86 | 4.91 | 1.63 | 4.97 | 3.59 | 0.845 | 0.984 |

Source: the supplement of paper PMC6555819
